Measured values: PubChem BioAssay AID686971 (National Center for Advancing Translational Sciences (NCATS), 2013)
Among all 360,000 compounds or so, about 7,500 (2.1%) were called active. Not shown: some 8% with an inconclusive outcome. The entries come from a sample that favours actives as a whole. A number with no mark means an inactive call. The call rests on the fitted dose curve; in most records, active means well fitted cell-killing curve with a large enough effect; inconclusive means small, poorly fitted or top-dose-only effect, or effect the other way, or another doubt; inactive means no such curve, though single readings can be large or run the other way.

experiment: qHTS for induction of synthetic lethality in tumor cells producing 2HG: qHTS for the HT-1080-IDH1KD cell line; settings: HT-1080 IDH1 knockdown viability, ATP luminescence, 48 h; series mostly up to 46.1 µM; activity, negative = toxicity: at the top concentration
Source text: Unbiased genomic sequencing for 22 glioma genomes found recurrent mutation of IDH1 on chromosome 2q33, a gene encoding the cytosolic isoform of IIDH1 associated with the tri-carboxylic acid cycle (TCA) that catalyzes the oxidative decarboxylation of isocitrate, yielding alpha-ketoglutarate and CO2 via NADP+ to NADPH conversion. Subsequent studies confirmed the recurrent IDH mutations in up to 70% of secondary gliomas and in 10% of AML cases. In addition, the somatic mutation of cancer-associated IDH1 is a point mutation resulting in various amino-acid substituents at Arginine132 (IDH1 R132), a key residue found in the enzyme's active site that when mutated, results in the loss-of-function in metabolizing isocitrate but confers a gain-of-function to produce the oncometabolite 2-hydroxyglutarate (2HG). This in effect defines IDH1 as an oncogene and provides an extraordinary opportunity to discover chemical probes against mutant IDH1 that may translate into much needed new therapies for glioma and AML patients.
This assay aims to perform a synthetic-lethal screen for chemical probes specific for 2HG-producing tumor cells using matched paired cell lines (1) HT-1080-NT fibrosarcoma cell line that overproduces 2HG and (2) HT-1080-IDH1KD cell line which has IDH1 expression knocked-down. Desirable compounds are toxic to the NT fibrosarcoma cell line but not to the IDH1KD cell line. The data in this AID corresponds to the results of the qHTS against the HT-1080 IDH1KD cell line.
[1] Dang L, Jin S, Su SM. IDH mutations in glioma and acute myeloid leukemia. Trends of Mol Med. 2010; 16(9): 387-97.
[2] Dang L et al. Cancer-associated IDH1 mutations produce 2-hydroxyglutarate. Nature. 2010; 465(7300):966.
Molecular Libraries Probe Production Centers Network [MLPCN]
NIH Chemical Genomics Center [NCGC]
Assay Submitter (PI): Lenny Dang Ph.D., Agios Pharmaceuticals
Suspensions of trypsinized HT-1080-IDH1KD cells were dispensed into white, tissue culture-treated, solid 1536-well plates at 5uL/well (750 cells/well final concentration) in RPMI medium supplemented with 5% FBS. Plates were incubated at 37 degrees C for 2 hours, after which 23 nL of compounds or DMSO were delivered to each well using a pin tool. Plates were then incubated at 37 degrees C for an additional 48 hours. CellTiter-Glo viability reagent (Promega) was dispensed into wells (2.5uL/well) and incubated at room temperature for 10 minutes. The plates were measured on a PerkinElmer ViewLux plate reader for luminescent signal (clear filter, 1 sec exp.). DMSO-treated control wells and media-only (no cells) control wells were used to normalize %Activity of identified toxic compounds; DMSO-treated wells corresponded to 0%Activity (100% viability), while media-only controls were used to normalize 100%Activity (0% viability). To minimize variability between cell lines, both HT-1080-NT and HT-1080-IDH1KD lines were dispensed and treated with identical compound series in single batches.
Concentration-response curves were fitted to the signals arising from the resulting luminescence. The concentration-effect curves were then classified based on curve quality (r2), response magnitude and degree of measured activity, and compounds were subsequently categorized based on their curve class.
Potency means the concentration at half of the fitted maximal effect.

Compound	activity, negative = toxicity [%]	Potency
C[C@H](CO)N1C[C@H](C)[C@@H](CN(C)Cc2ccc3c(c2)OCO3)OCc2cnnn2CCCC1=O	21.3	–
Cc1ccc([C@H]2C[C@H](O)[C@@H](n3cc(COC(=O)c4ccccc4)nn3)CN2CC2CCCCC2)cc1	3.18	–
O=C(Nc1ccc(Br)cn1)c1ccc([N+](=O)[O-])cc1Cl	-0.286	–
Cc1ccc(C(=O)N[C@H](C(=O)N2CCN(c3ncccn3)CC2)C(C)C)cc1	-5.92	–
Cn1c(=O)n(Cc2ccco2)c(=N)c2c3c(sc21)CCCC3	-10	–
O=C1c2cccc3c([N+](=O)[O-])ccc(c23)C(=O)N1CC1CCCO1 (configuration not stated)	–	18.4 µM (active)
COc1cc(C=NC2CCCCC2)ccc1O	0.126	–
Cc1cc(OCC(=O)Nc2nccs2)c2c(C)c(C)c(=O)oc2c1	1.11	–
CC(=O)Oc1ccc(Cn2c(C)c(C(=O)NCc3ccc(C#N)cc3)sc2=O)cc1	-23	–
COc1cc2nc(Cl)nc(NC3CC3)c2cc1OC	-9.28	–
COc1ccc(CNC(=O)CCN2C(=O)c3ccccc3C2=O)cc1	17.2	–
CC1=C(C(=O)N2CCOCC2)CC(CC(=O)NCC2CCCCC2)C(=O)N1Cc1ccc(F)cc1 (configuration not stated)	-8.15	–
COc1cccc(CNc2nc(NCc3ccccc3OC)nc3ccsc23)c1	–	23.1 µM (active)
CCN1/C(=C/c2ccc3ccc(C)cc3[n+]2CC)Sc2ccccc21	–	20.6 µM (active)
COC(=O)C(Cc1c[nH]c2ccccc12)NC(=O)CCNC(=O)c1ccco1 (configuration not stated)	1.68	–
CCNC(=O)c1cc2c(c(-c3cccc(-c4cncnc4)c3)n1)[C@H](CCO)N(C(C)=O)C2	12.5	–
CCc1nc2c(OCCc3cccc(OC)c3)cccn2c1N(C)C(=O)c1ccc(C)cc1	-11.3	–
CC(=O)Nc1cc(-c2cccc(CO)c2)cn2c(-c3cccc(C(F)(F)F)c3)cnc12	5.47	–
CCOc1ccc(CCN2C(=O)C(=O)N([C@@H](Cc3ccc(O)cc3)CN3CCC[C@H]3CN3C(=O)C(=O)NC[C@@H]3CC(C)C)C[C@@H]2Cc2ccccc2)cc1	0.229	–
CCOc1cc(NC(=O)c2ccccc2C(=O)O)c(OCC)cc1NC(=O)c1ccccc1F	0.297	–
Cc1cccc(NC(=O)COC(=O)c2ccccc2OCc2cccc(Br)c2)c1	9.94	–
CCOC(=O)[C@]12CCC=C1N(Cc1ccccc1)C(=O)[C@H](CC(=O)N1CCCC1)C2	2.61	–
COc1ccc(C=C2CCC3C(CCCC34OCCO4)C2=O)cc1 (configuration not stated)	-0.459	–
CCOC(=O)c1cnn2c(SC)ncnc12	0.362	–

Compound	activity, negative = toxicity [%]	Potency
CCOC(=O)[C@]12CCCC=C1N(CCC1=CCCCC1)C(=O)[C@H](CC(=O)NCCCOC)C2	-13.6	–
O=C(Nc1cccc2ccccc12)c1[nH]c(-c2ccccc2)c2c1C(=O)N(C1CC1)C2=O	16.8	–
CCOC(=O)[C@]12CCCC=C1N(CCC1=CCCCC1)C(=O)[C@H](CC(=O)N1CCOCC1)C2	-6.31	–
CCOC(=O)[C@]12CCCC=C1N(Cc1ccc3c(c1)OCO3)C(=O)[C@H](CC(=O)N1CCN(C(=O)c3ccco3)CC1)C2	7.52	–
Cc1ccc(NNC(=O)C2CCC2)cc1C	–	7.31 µM (active)
CCC1(C)Cc2c(sc3[nH]c(=S)n(Cc4ccccc4)c(=O)c23)CO1 (configuration not stated)	–	14.6 µM (active)
COc1cccc(/C=N/Nc2ccc(S(=O)(=O)Nc3ccccc3C(=O)O)cc2[N+](=O)[O-])c1O	9.03	–
CS(=O)(=O)c1cccc(-c2ccc3nncn3c2)c1	14.8	–
O=C(Cc1ccc(Br)cc1)NCCc1ccccc1	-2.12	–
Cc1cccc(C(=O)NC2CCN(CC(=O)Nc3cccc(Cl)c3)CC2)c1	-7.44	–
CC(=O)c1cccc(NC(=S)N2CCCC2)c1	11.1	–
Cc1ccc(N(Cc2cc(=O)[nH]c3ccccc23)C(=O)CCl)cc1	–	20.6 µM (active)
COc1ccc(C(=O)N/N=C2\CCS(=O)(=O)c3ccc(F)cc32)cc1OC	–	20.6 µM (active)
Cc1ccc(-c2ccc(CN3C(C(C)C)C(=O)N(Cc4cn(CCC5OCCCO5)nn4)CCS3(=O)=O)cc2)cc1 (configuration not stated)	-7.51	–
N=c1c2c(-c3ccccc3)c(-c3ccccc3)n(Cc3ccccc3)c2ncn1CCCO	–	5.62 µM (active)
Oc1c(Br)cccc1/C=N/Nc1c(F)c(F)c(F)c(F)c1F	-0.347	–
CCCCCCN1C[C@H](O)[C@@H](n2cc(C3CC3)nn2)C[C@@H]1c1ccc(Cl)cc1	6.32	–
COC(=O)[C@]12CCCCC=C1N(Cc1cccc3ccccc13)C(=O)[C@H](CC(=O)N1CCOCC1)C2	-1.79	–
Cc1ccc(NC(=S)N(CCCN2CCC(C)CC2)Cc2ccco2)cc1	-5.45	–
O=C(O)CCn1cc(/C=C/C(=O)c2ccc(Cl)cc2)c(-c2cccc(Br)c2)n1	–	23.1 µM (active)
O=Cc1cn(CCOc2ccc(F)cc2)c2ccccc12	-3.73	–
COc1ccccc1CNC(=O)c1cc(-c2cc(F)ccc2OC)n[nH]1	-19.4	–
O=c1cc(-c2ccccc2)[nH]c2cc(F)ccc12	–	4.11 µM (active)
